# Experimental data as given in PubChem BioAssay AID1851 (National Center for Advancing Translational Sciences (NCATS), 2009).
# Hit rate of the full screen: of about 16,000 compounds, about 5,100 (32%) were called active. Not shown: some 25% with an inconclusive outcome. Calls follow the shape of the dose curve; as a rule, active = well fitted curve in the direction sought with a large enough effect; inconclusive = small, poorly fitted or top-dose-only effect, or effect the other way; inactive = no such curve, though single readings can be large or run the other way. The list shows a part of the results.
# Target: Cytochrome P450 3A4 (Homo sapiens) (UniProt P08684)
# Sequence (P08684 whole entry, looked up): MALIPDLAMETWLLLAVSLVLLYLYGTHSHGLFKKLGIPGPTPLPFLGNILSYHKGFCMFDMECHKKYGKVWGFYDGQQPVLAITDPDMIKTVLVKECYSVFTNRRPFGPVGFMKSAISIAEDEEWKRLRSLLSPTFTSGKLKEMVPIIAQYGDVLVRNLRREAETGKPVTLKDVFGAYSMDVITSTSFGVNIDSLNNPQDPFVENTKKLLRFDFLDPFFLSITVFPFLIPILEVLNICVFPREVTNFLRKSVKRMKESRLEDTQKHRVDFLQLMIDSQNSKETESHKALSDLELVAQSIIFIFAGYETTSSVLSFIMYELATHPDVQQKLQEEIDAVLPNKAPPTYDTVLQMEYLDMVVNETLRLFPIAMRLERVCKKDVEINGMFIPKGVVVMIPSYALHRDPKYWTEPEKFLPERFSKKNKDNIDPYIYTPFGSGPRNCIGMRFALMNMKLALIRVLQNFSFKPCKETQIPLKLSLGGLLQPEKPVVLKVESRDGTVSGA
# Experiment: Cytochrome panel assay with activity outcomes
# Conditions: recombinant CYP, pro-luciferin dealkylation, luminescence, p450-cyp3a4; series mostly up to 57.1 µM; activity, negative = inhibition: at the top concentration
# % is scaled to controls: 0 for no effect and ±100 for the full control effect.
Compound,"activity, negative = inhibition",AC50
Cc1ccc(NC(=[OH+])c2cc3ccccc3cc2O)c(C)c1.Cc1ccc(NC(=[OH+])c2cc3ccccc3cc2O)c(C)c1.[Ni],-23% [at 11.4 µM] (inactive),
CN1C(=O)COc2c(C(=O)N[C@@H]3CN4CCC3CC4)cc(Cl)cc21,-5.69% (inactive),
CC(=O)Nc1ccccc1C(=O)OCC(=O)c1ccc2ccccc2c1,7.07% (inactive),
CC1=C(O)C(=O)[C@H]2O[C@@H]2C1=O,inactive,
O=NN(Cc1ccc(Cl)cc1)[C@@H](C(=O)O)c1ccccc1,-7.56% [at 11.4 µM] (inactive),
CC1(C)[C@@H]2CC[C@]1(C)CN(CCC[N+](C)(C)C)C2,12.3% [at 11.4 µM] (inactive),
CCC1=C(C[C@H]2NCCc3ccccc32)C[C@@H]2c3cc(OC)c(OC)cc3CCN2C1,-26.3% [at 11.4 µM] (inactive),
CCCN1CCO[C@@H]2c3cc(O)ccc3OC[C@H]21,-26% (inactive),
C[C@@]12CC[C@H](O)C[C@@H]1CC[C@@H]1[C@@H]2CC[C@@]2(C)[C@@H](C3=CC(=O)OC3)[C@H](O)C[C@]12O,-21.4% [at 11.4 µM] (inactive),
Cc1c2cc[n+](CCN3CCCCC3)cc2c(C)c2c1[nH]c1ccc(O)cc12,-14.8% [at 11.4 µM] (inactive),
CN1CCN(c2ccc3ccccc3n2)CC1,inactive,
CN1C(=O)C(C2c3ccccc3C(=O)N2Cc2ccc([N+](=O)[O-])cc2)C(=O)N(C)C1=O (stereo not given),-20.1% [at 11.4 µM] (inactive),
O=C(Nc1ccc(Cl)cc1C(=O)c1ccccc1Cl)c1ccco1,inactive,
COc1cc(CCN)ccc1O,-4.42% (inactive),
NC[C@@H](O)CSP(=O)(O)O,2.73% [at 11.4 µM] (inactive),
Fc1ccccc1CCNCc1cccc(Cl)c1Cl,,0.631 µM (active)
CCCN1CCC[C@@H]2Cc3nc(N)ncc3C[C@H]21,-16.7% (inactive),
NCCP(=O)(O)O,-6.9% [at 11.4 µM] (inactive),
O=c1c2ccccc2c2ccccc2c(=O)n1-c1cc2c3ccccc3ccc2c2ccccc12,-20.6% [at 11.4 µM] (inactive),
O=C(c1ccc(-c2nnc(Nc3ccccc3)c3ccccc23)cc1)N1C[C@H]2C[C@H](C1)c1cccc(=O)n1C2,,31.6 µM (active)
CCOCCN1CCC(OC(C)=O)C(C)C1 (stereo not given),-5.63% (inactive),
C(=NC12CN3CN(CN(C3)C1)C2)c1cccs1,6.71% (inactive),
C[C@@]12C=CC(=O)C=C1CC[C@@H]1C2=CC[C@]2(C)[C@@H]1CC[C@H]2C(=O)CN1CCN(c2cc(N3CCCC3)nc(N3CCCC3)n2)CC1,,3.16 µM (active)
CC(=O)OCC1=C(C(=O)O)N2C(=O)[C@@H](N)[C@@H]2SC1,-8.51% [at 25.6 µM] (inactive),
S=C=Nc1cccc(C2(N3CCCCC3)CCCCC2)c1,,15.8 µM (active)

Compound,"activity, negative = inhibition",AC50
Cc1ncc([N+](=O)[O-])n1CCN=[N+]=[N-],-15.3% [at 11.4 µM] (inactive),
O=c1cccc2n1CC1CNC[C@H]2C1,-25.1% [at 25.6 µM] (inactive),
[N-]=[N+]=CC(=O)CC[C@H](N)C(=O)O,-9.62% [at 11.4 µM] (inactive),
C[C@H](c1ccccc1)N1CCN([C@@H](C)c2ccccc2)CC1,-13.4% [at 11.4 µM] (inactive),
O=[As](O)(O)c1ccc2nc3cc([As](=O)(O)O)ccc3nc2c1,5.92% [at 11.4 µM] (inactive),
c1cc(C2N3CCCN2CC3)ccn1 (stereo not given),-11.6% [at 11.4 µM] (inactive),
COc1c2c(cc3c1OCO3)CCN(C)C2,-16.8% [at 25.6 µM] (inactive),
C=C(CC1(C(C)NP(=O)(c2ccccc2)c2ccccc2)CC1)c1ccccc1 (stereo not given),,3.98 µM (active)
C[C@@]12CC[C@@H]3c4ccc(O)cc4CC[C@H]3[C@H]1CC[C@H]2O,2.5% [at 25.6 µM] (inactive),
C[N+]1(C)C2CC[C@H]1CC(OC(=O)[C@@H](CO)c1ccccc1)C2 (stereo not given in full),8.45% [at 11.4 µM] (inactive),
CC(C)(C)C(=O)CP(=O)(O)O,-7.32% [at 11.4 µM] (inactive),
C/C=C(\C)C(=O)O[C@@H]1C(C)=C2[C@H]([C@@H]1OC(=O)CCCCCCC)[C@@](C)(OC(C)=O)C[C@@H](OC(=O)CCC)[C@@]1(O)[C@H]2OC(=O)[C@]1(C)O,,3.98 µM (active)
COc1cc(CNC(=O)CCCC/C=C\C(C)C)ccc1O,,3.98 µM (active)
NS(=O)(=O)c1cc([C@@]2(O)NC(=O)c3ccccc32)ccc1Cl,inactive,
Cc1sc2ccccc2c1CC1=NCCN1,-5.52% (inactive),
O=C(Nc1ccccc1)N1CCCC2(CCN(C(=O)Oc3ccccc3)CC2)C1,,15.8 µM (active)
C[N+](C)(C)[C@H](Cc1c[nH]c(=S)[nH]1)C(=O)O,-1.29% [at 11.4 µM] (inactive),
Fc1ccc(CCNCc2ccc(Cl)c(Cl)c2)cc1,-18.5% [at 2.29 µM] (inactive),
CC(C)(C)NC[C@@H](O)COc1cccc2[nH]c(C#N)cc12,,25.1 µM (active)
CN(N=O)C(=O)N[C@H]1[C@@H](O)[C@H](O)[C@H](CO)O[C@@H]1O,-4.4% [at 25.6 µM] (inactive),
O=C1NCN(c2ccccc2)C12CCN(CCCOc1ccc(F)cc1)CC2,18.9% (inactive),
c1ccc2cc(CC3=NCCN3)ccc2c1,2.4% (inactive),
COc1cc2c(cc1OC)[C@@H]1C(=O)c3ccc4c(c3O[C@@H]1CO2)C=CC(C)(C)O4,,15.8 µM (active)
CCCCC/C=C\C/C=C\C/C=C\C/C=C\CCCC(=O)Nc1ccc(O)cc1,,5.01 µM (active)
NCCc1c[nH]c2ccc(O)cc12,-20.5% [at 25.6 µM] (inactive),

Compound,"activity, negative = inhibition",AC50
CNC(C)Cc1ccccc1Sc1ccc(O)cc1 (stereo not given),-6.72% [at 2.29 µM] (inactive),
O=S(=O)(NCCO)c1cc[c]([Sb](=[O])([OH])[OH])cc1,9.57% [at 11.4 µM] (inactive),
CCCCn1c(O)c(C(CC)=Nc2ccc(OC)cc2OC)c(=O)[nH]c1=O,,7.94 µM (active)
c1ccc2c(N3CCNCC3)cccc2c1,-7.57% (inactive),
CC(=O)O[C@@H]1CN2CCC1CC2,-14.7% (inactive),
O=C(O)c1cc(N=Nc2ccc([As](=O)(O)O)cc2)ccc1O,1.38% [at 11.4 µM] (inactive),
C=C1[C@@H]2CC[C@H]3[C@@]4(C)C[C@@H](O[C@@H]5O[C@H](CO)[C@H](OS(=O)(=O)O)[C@@H](OS(=O)(=O)O)[C@@H]5OC(=O)CC(C)C)C[C@@H](C(=O)O)[C@H]4CC[C@@]3(C2)[C@H]1O,-7.65% [at 25.6 µM] (inactive),
O=[As](O)(O)c1ccc(N=Nc2ccc(O)cc2)cc1,-4.07% [at 11.4 µM] (inactive),
CC(C)CNCCc1ccccn1,-8.38% [at 11.4 µM] (inactive),
CN(C)C(=O)Oc1cccc([N+](C)(C)C)c1,-6.77% (inactive),
CN1CC[C@]2(C)c3cc(O)ccc3N(C)[C@@H]12,-26.7% [at 25.6 µM] (inactive),
CC[C@@]1(O)C(=O)OCc2c1cc1n(c2=O)Cc2cc3c(NC(=O)CN)cccc3nc2-1,0.232% [at 11.4 µM] (inactive),
O=C(Nc1ccc(Cl)cc1)Nc1nccs1,-2.97% [at 2.29 µM] (inactive),
COC1=C(C)C(=O)c2c(c(COC(N)=O)c3n2C[C@@H]2[C@@H]3N2C)C1=O (stereo not given in full),-20.6% [at 11.4 µM] (inactive),
O=C(CCN1CC2CCC(CC2)C1)c1cccs1,-19.3% [at 11.4 µM] (inactive),
CCN(CC)c1ccc(/C=C2/C(=O)NC(=O)N(CC3CCCO3)C2=O)cc1 (stereo not given),-15.9% (inactive),
CN(C)CCC(=O)[C@@]1(O)CC[C@H]2[C@H]3CC=C4C[C@@H](O)CC[C@]4(C)[C@H]3CC[C@]21C,-0.253% [at 11.4 µM] (inactive),
O=C(C1CC(=O)N(C2CCCC2)C1)N1CCC2(CC1)OCCO2 (stereo not given),-7.38% (inactive),
NNC(N)=O,-9.12% (inactive),
CC[C@H](C)C(=O)O[C@@H]1[C@H](O)[C@@H]2[C@H](CN3C[C@@H](C)CC[C@@H]3[C@@]2(C)O)[C@@H]2C[C@@]34O[C@@]5(O)[C@@H](OC(=O)[C@](C)(O)CC)CC[C@@]3(C)[C@H]5[C@H](OC(C)=O)[C@@H](OC(C)=O)[C@H]4[C@]12O,2.61% [at 25.6 µM] (inactive),
C[C@H](Br)C(=O)N[C@H](CO)C(=O)O,8.21% [at 11.4 µM] (inactive),
N[C@@H](Cc1cc(Br)c(O)c(Br)c1)C(=O)O,-16.7% [at 11.4 µM] (inactive),
C[C@@H]1[C@@H](C)N1C[C@H](O)Cn1ccnc1[N+](=O)[O-] (stereo not given in full),-14.6% [at 11.4 µM] (inactive),
COc1cc(/C=N/NC(=O)CN2CC(c3ccccc3)CC2=O)ccc1OC(=O)N(C)C (stereo not given),-11.8% (inactive),
[N-]=[N+]=NCC(=O)c1c[nH]c(=O)[nH]c1=O,17.4% [at 11.4 µM] (inactive),
